Experimental data reported in PubChem BioAssay (NCI).
This is part of a sample that, as a whole, favours compounds with a hit. Of some 79,000 tested, about 15% had one in any assay. A number with no mark means an inactive call. Calls of active or inactive are those of the source. Rule as the data show it: active = growth inhibition above about 70%; inactive = the rest.

Key:
[1] = NCI Yeast Anticancer Drug Screen. Data for the mlh1 strain (AID 171);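 also: 0% = growth of vehicle-treated control cultures of the same strain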; details: S. cerevisiae mlh1 strain growth inhibition, stronger effect = higher value
Summary of the method: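 Inhibition values reflect reduced yeast growth in the presence of compound, referenced to vehicle controls, using a strain chosen for its alteration in DNA repair or cell cycle control.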

[2] = NCI Yeast Anticancer Drug Screen. Data for the sgs1 strain (AID 173);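 also: 0% = growth of vehicle-only control cultures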; details: S. cerevisiae sgs1 mutant, stronger effect = higher value
Summary of the method: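 Vehicle-treated cultures served as reference for growth inhibition of a yeast strain altered in DNA damage repair or cell cycle control after compound exposure.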

[3] = NCI Yeast Anticancer Drug Screen. Data for the mlh1 rad18 strain (AID 175); details: S. cerevisiae mlh1 rad18 strain growth inhibition, stronger effect = higher value
Summary of the method: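 Inhibition values reflect reduced growth of mutant yeast versus vehicle-treated controls following compound exposure; the mutations affect DNA damage repair.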

[4] = NCI Yeast Anticancer Drug Screen. Data for the rad18 strain (AID 177); details: S. cerevisiae rad18 mutant growth inhibition, stronger effect = higher value
Summary of the method: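 Steps: expose repair-mutant yeast to compound; measure growth; express as inhibition relative to vehicle control.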

[5] = NCI Yeast Anticancer Drug Screen. Data for the rad52 strain (AID 147);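 also: 0% = growth of vehicle-treated control cultures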; details: S. cerevisiae rad52 mutant growth inhibition, stronger effect = higher value
Summary of the method: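 Inhibition of yeast growth, referenced to vehicle controls, was the measured output for a strain with defective DNA damage repair.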

[6] = NCI Yeast Anticancer Drug Screen. Data for the wt1 strain (AID 149);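 also: 0% = growth of vehicle-treated wt1 cultures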; details: S. cerevisiae wt1 strain (SPY 50644) growth inhibition, stronger effect = higher value
Summary of the method: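 wt1 yeast, compound-treated; % growth inhibition vs vehicle control.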

[7] = NCI Yeast Anticancer Drug Screen. Data for the rad50EPP+ strain (AID 151);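 also: 0% = growth of vehicle-treated control cultures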; details: S. cerevisiae rad50 mutant strain, stronger effect = higher value
Summary of the method: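 Genetically defined yeast (rad50EPP+, DNA damage repair alteration) is grown with compound, and inhibition of growth is expressed relative to vehicle-treated controls.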

[8] = NCI Yeast Anticancer Drug Screen. Data for the rad50 strain (AID 155);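 also: 0% = growth of vehicle-only cultures of the same strain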; details: S. cerevisiae rad50 strain growth inhibition, stronger effect = higher value
Summary of the method: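 Genetically altered yeast (DNA repair pathway); compound treatment; growth inhibition vs vehicle ctrl.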

[9] = NCI Yeast Anticancer Drug Screen. Data for the mec2-1 strain (AID 157); details: S. cerevisiae mec2-1 strain, stronger effect = higher value
Summary of the method: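 Each compound was tested on mec2-1 yeast, a strain altered in DNA damage repair or cell cycle control. Growth inhibition is reported relative to vehicle.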

[10] = NCI Yeast Anticancer Drug Screen. Data for the rad14 strain (AID 159);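 also: 0% = growth of vehicle-treated control cultures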; details: S. cerevisiae rad14 strain growth inhibition, stronger effect = higher value
Summary of the method: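 Test compounds were applied to a repair-deficient yeast strain. Its growth was then compared with that of cultures given vehicle alone, and inhibition was expressed relative to those controls.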

[11] = NCI Yeast Anticancer Drug Screen. Data for the sgs1 mgt1 strain (AID 161);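 also: 0% = growth of cultures given vehicle only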; details: S. cerevisiae sgs1 mgt1 strain, stronger effect = higher value
Summary of the method: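 Inhibition of yeast growth, normalised to vehicle-treated controls, is reported for a strain bearing genetic alterations in DNA damage repair.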

[12] = NCI Yeast Anticancer Drug Screen. Data for the cln2 rad14 strain (AID 165);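 also: 0% = growth equal to vehicle treated cultures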; details: S. cerevisiae cln2 rad14 strain, stronger effect = higher value
Summary of the method: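 Test compounds were added to cln2 rad14 yeast cultures; inhibition of growth was then determined by comparison with vehicle treatment.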

[13] = NCI Yeast Anticancer Drug Screen. Data for the bub3 strain (AID 167); details: S. cerevisiae bub3 mutant strain, stronger effect = higher value
Summary of the method: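 Yeast carrying a defined mutation is treated with each compound, and growth is compared with that of vehicle-exposed cells to give inhibition.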

[14] = NCI Yeast Anticancer Drug Screen. Data for the wt2 strain (AID 169);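 also: 0% = growth of vehicle-treated yeast cultures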; details: S. cerevisiae wt2 strain growth inhibition, stronger effect = higher value
Summary of the method: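 The panel's yeast strains carry defined changes in DNA repair or cell cycle genes. Each strain is grown with compound, and growth loss is scored relative to vehicle.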

[15] = at 5.0 µM (retest, dose inferred, filed as 0.5)
[16] = at 50.0 µM (retest, dose inferred, filed as 5.0)

**Q.** For `CCS(=O)(=O)c1ccc(/C=C/C=N/NC(=S)NCC(C)C)cc1`, which growth inhibition ([1]; at 1.2 µM) is on record?
**A.** The growth inhibition was 4%.

**Q.** What about the growth inhibition ([1]; at 3.7 µM) of the same compound?
**A.** The growth inhibition was 0%.

**Q.** What about the growth inhibition ([1]; at 11.0 µM) of the same compound?
**A.** Its growth inhibition is -3%.

**Q.** What about the growth inhibition ([1]; at 33.0 µM) of the same compound?
**A.** The growth inhibition was 13%.

**Q.** What about the growth inhibition ([1]; at 100.0 µM) of the same compound?
**A.** The growth inhibition was 41%.

**Q.** What about the growth inhibition ([2]; at 1.2 µM) of the same compound?
**A.** The growth inhibition was -4%.

**Q.** What about the growth inhibition ([2]; at 3.7 µM) of the same compound?
**A.** The growth inhibition was 1%.

**Q.** What about the growth inhibition ([2]; at 11.0 µM) of the same compound?
**A.** Its growth inhibition is -24%.

**Q.** And the growth inhibition ([2]; at 33.0 µM)?
**A.** Its growth inhibition is 1%.

**Q.** And the growth inhibition ([2]; at 100.0 µM)?
**A.** The growth inhibition was 48%.

**Q.** What about the growth inhibition [3, 15] of the same compound?
**A.** The growth inhibition was 8%.

**Q.** What about the growth inhibition [3, 16] of the same compound?
**A.** Its growth inhibition is 43%.

**Q.** What about the growth inhibition ([3]; at 50.0 µM) of the same compound?
**A.** Its growth inhibition is 4%.

**Q.** What about the growth inhibition ([4]; at 1.2 µM) of the same compound?
**A.** Its growth inhibition is 6%.

**Q.** What about the growth inhibition ([4]; at 3.7 µM) of the same compound?
**A.** The growth inhibition was 2%.

**Q.** And the growth inhibition ([4]; at 11.0 µM)?
**A.** Its growth inhibition is -1%.

**Q.** What about the growth inhibition ([4]; at 33.0 µM) of the same compound?
**A.** Its growth inhibition is 5%.

**Q.** What about the growth inhibition ([4]; at 100.0 µM) of the same compound?
**A.** The growth inhibition was 9%.

**Q.** What does the source list for `C/C(=N/NC(=S)N1CCCCCC1)c1cccc(/C(C)=N\NC(=S)N2CCCCCC2)n1`?
**A.** growth inhibition ([5]; at 1.2 µM): 19%; growth inhibition ([5]; at 3.7 µM): 25%; growth inhibition ([5]; at 11.0 µM): 54%; growth inhibition ([5]; at 33.0 µM): 73% (active); growth inhibition ([5]; at 100.0 µM): 71% (active); growth inhibition ([6]; at 1.2 µM): 17%; growth inhibition ([6]; at 3.7 µM): 34%; growth inhibition ([6]; at 11.0 µM): 60%; growth inhibition ([6]; at 33.0 µM): 82% (active); growth inhibition ([6]; at 100.0 µM): 81% (active); growth inhibition ([7]; at 1.2 µM): 0%; growth inhibition ([7]; at 3.7 µM): -1%; growth inhibition ([7]; at 11.0 µM): -27%; growth inhibition ([7]; at 33.0 µM): -48%; growth inhibition ([7]; at 100.0 µM): -39%; growth inhibition ([8]; at 1.2 µM): 38%; growth inhibition ([8]; at 3.7 µM): 42%; growth inhibition [8, 15]: 42%; growth inhibition ([8]; at 11.0 µM): 62%; growth inhibition ([8]; at 33.0 µM): 79% (active); growth inhibition [8, 16]: 93% (active); growth inhibition ([8]; at 50.0 µM): 90.8% (active); growth inhibition ([8]; at 100.0 µM): 73% (active); growth inhibition ([9]; at 1.2 µM): 22%; growth inhibition ([9]; at 3.7 µM): 31%; growth inhibition [9, 15]: 31%; growth inhibition ([9]; at 11.0 µM): 51%; growth inhibition ([9]; at 33.0 µM): 81% (active); growth inhibition [9, 16]: 92% (active); growth inhibition ([9]; at 50.0 µM): 91% (active); growth inhibition ([9]; at 100.0 µM): 83% (active); growth inhibition ([10]; at 1.2 µM): 6%; growth inhibition ([10]; at 3.7 µM): 14%; growth inhibition ([10]; at 11.0 µM): 40%; growth inhibition ([10]; at 33.0 µM): 71% (active); growth inhibition ([10]; at 100.0 µM): 76% (active); growth inhibition [11, 15]: 43%; growth inhibition [11, 16]: 93% (active); growth inhibition ([11]; at 50.0 µM): 92.8% (active); growth inhibition [12, 15]: 9%; growth inhibition [12, 16]: 91% (active); growth inhibition ([12]; at 50.0 µM): 93.2% (active); growth inhibition ([13]; at 1.2 µM): -4%; growth inhibition ([13]; at 3.7 µM): -3%; growth inhibition [13, 15]: 58%; growth inhibition ([13]; at 11.0 µM): -4%; growth inhibition ([13]; at 33.0 µM): 7%; growth inhibition [13, 16]: 92% (active); growth inhibition ([13]; at 50.0 µM): 92% (active); growth inhibition ([13]; at 100.0 µM): 15%; growth inhibition ([14]; at 1.2 µM): -1%; growth inhibition ([14]; at 3.7 µM): -6%; growth inhibition ([14]; at 11.0 µM): -1%; growth inhibition ([14]; at 33.0 µM): 8%; growth inhibition ([14]; at 100.0 µM): 32%; growth inhibition ([1]; at 1.2 µM): -2%; growth inhibition ([1]; at 3.7 µM): -9%; growth inhibition ([1]; at 11.0 µM): 51%; growth inhibition ([1]; at 33.0 µM): 76% (active); growth inhibition ([1]; at 100.0 µM): 71% (active); growth inhibition ([2]; at 1.2 µM): 21%; growth inhibition ([2]; at 3.7 µM): 15%; growth inhibition ([2]; at 11.0 µM): 41%; growth inhibition ([2]; at 33.0 µM): 66%; growth inhibition ([2]; at 100.0 µM): 73% (active); growth inhibition [3, 15]: 59%; growth inhibition [3, 16]: 91% (active); growth inhibition ([3]; at 50.0 µM): 90.3% (active); growth inhibition ([4]; at 1.2 µM): 10%; growth inhibition ([4]; at 3.7 µM): 26%; growth inhibition ([4]; at 11.0 µM): 46%; growth inhibition ([4]; at 33.0 µM): 67%; growth inhibition ([4]; at 100.0 µM): 70% (active)
